Screens as filed in PubChem BioAssay.
ssDAF-12 act: S. stercoralis DAF-12 nuclear receptor activators, primary screen, cell-based, luminescence, HEK293, GRIP1 co-expression, lit1-tk-luc; HEK293 ssDAF-12/GRIP1 lit1-tk-luc reporter; % of 3 µM dafachronic acid response; Nuclear hormone receptor DAF-12 (Strongyloides stercoralis); 370,000 tested, 1% active; activation, % at 6.8 µM;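 active = activation above the mean over all tested compounds plus 3 SD, cut at about 0.9% in these data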;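 note: 0% = DMSO-only wells and 100% = 3 µM delta7-dafachronic acid wells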
DAX1 inh-1: DAX1 (NR0B1) inhibitors on StAR promoter, primary screen, cell-based, luminescence, SF-1 (NR5A1), full-length DAX-1 | AID 652010, 2013 | 370,000 tested, 1.1% active | inhibition, % at 6.8 µM | HEK293T StAR-luciferase reporter, SF-1/DAX-1 repression relief;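 active = inhibition above the mean over all tested compounds plus 3 SD, cut at about 3.6% in these data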;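 note: 0% = DAX-1 cells with DMSO and 100% = cells lacking DAX-1 with DMSO; higher inhibition means more luminescence from relief of DAX-1 repression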
DAX1 inh-2: DAX1 (NR0B1) inhibitors, primary screen, cell-based, HEK293, Gal4-DAX1, luciferase luminescence; Nuclear receptor subfamily 0 group B member 1 (Homo sapiens), P51843; HEK293 Gal4-DAX1 luciferase reporter; inhibition, % at 6.75 µM; 340,000 tested, 0.99% active; AID 504766, 2011;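 active = inhibition above the mean over all tested compounds plus 3 SD, cut at about 4.2% in these data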;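 note: 0% = DAX1-transfected cells with DMSO and 100% = empty-vector control cells with DMSO; inhibition shows as a rise in luminescence from relieved DAX1 repression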
Target sequence (P51843 207-470 limits assumed): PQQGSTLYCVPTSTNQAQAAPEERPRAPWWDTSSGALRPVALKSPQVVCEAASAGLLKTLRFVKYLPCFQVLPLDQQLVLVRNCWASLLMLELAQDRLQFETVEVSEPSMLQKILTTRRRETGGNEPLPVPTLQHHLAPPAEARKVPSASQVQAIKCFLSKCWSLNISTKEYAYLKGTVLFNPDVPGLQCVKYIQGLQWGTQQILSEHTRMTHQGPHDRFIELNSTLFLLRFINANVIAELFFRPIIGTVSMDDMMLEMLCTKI
hcDAF-12 act: H. contortus DAF-12 nuclear receptor activators, primary screen, cell-based, luminescence, HEK293, lit1-tk-luc reporter | HEK293 hcDAF-12 lit1-tk-luc reporter; 0% DMSO, 100% Δ7-dafachronic acid | activation, % at 6.8 µM | AID 652067, 2013 | 370,000 tested, 1.4% active;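 active = activation above the mean of all tested compounds plus 3 SD, cut at about 5.5% in these data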;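 note: 100% = response to 3 µM Δ7-dafachronic acid high control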
AHR act: AHR activators, primary screen, cell-based, luminescence, luciferase reporter, human. AHR-responsive luciferase reporter cells. activation, % at 5 µM. 320,000 tested, 2.5% active; in the data active = activation above about 47%;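 note: 0% = vehicle wells and 100% = reference agonist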
hgDAF12 agonist: H. glycines DAF-12 receptor agonists, primary screen, cell-based, luminescence, HEK293, GAL4 fusion, UAS-luciferase; Nuclear hormone receptor DAF-12 (Heterodera glycines), GAL4 fusion; HEK293 GAL4-hgDAF12 UAS-luciferase reporter, agonist luminescence; normalized to butyrate control; activation, % at 6.8 µM; 370,000 tested, 1.8% active; AID 687014, 2013;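 active = activation above a cutoff set at the mean of all screened compounds plus 3 SD, cut at about 10% in these data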;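 note: 0% = DMSO wells and 100% = sodium butyrate wells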
* hit, by the source's call; x = not tested or not shown. Shown are actives, neighbours in structure and some others; about 5.7% of the full set was active somewhere.

SMILES	ssDAF-12 act	DAX1 inh-1	DAX1 inh-2	hcDAF-12 act	AHR act	hgDAF12 agonist
COc1ccc2c(=O)c3c(=O)n(-c4ccccc4)c(-c4ccco4)nc3oc2c1	-1	0	1	1	19	1
Cc1cc(=O)[nH]c(=S)n1-c1ccccc1	0.9*	2	0	2	2	9
CCN1CCN(CC(=O)c2c[nH]c3ccccc23)CC1	1	1	0	5.6*	26	-2
Cc1c(C(=O)CN2CCSCC2)c2ccccc2n1C	-1	0	0	-1	-1	0
CCOC(=O)N=Nc1c(O)n(CC)c2ccccc12	-1	0	1	-1	21	3
CC(=O)c1cc2c(cc1NC(=O)Nc1cccc(Cl)c1)OCCO2	-1	1	0	1	58*	1
COc1ccc(C(CNC(=O)c2oc3c(Cl)cccc3c2C)N2CCCC2)cc1 (configuration not stated)	0	2	1	3	50*	4
Oc1ccc(Cl)cc1C1=NNC(c2cccs2)C1 (configuration not stated)	0	1	4	5.7*	38	14*
COc1cc(/C=N/N=C(\N)c2nonc2N)cc(OC)c1O	0	2	4.2*	1	-6	13*
Nc1ncnc(Nc2ccc(F)cc2)n1	-2	0	-1	-2	-1	0
CCN1CCN(C(c2cccs2)C(C)NC(=S)Nc2cc(C)ccc2C)CC1 (configuration not stated)	-2	0	3	0	0	1
COc1ccc(CNC(=O)C2CC(C)=C(C)CC2C(=O)O)cc1OC (configuration not stated)	0	1	4.5*	-1	-2	1
CC1CC2CCCC(O)=C2C(=O)O1 (configuration not stated)	0	-1	4.3*	1	x	-1
COc1cn(-c2ccccc2)nc1C(=O)NCc1ccc(C)cc1	-1	1	1	-3	10	-4
O=C(Nc1nc2c(Cl)ccc(Cl)c2s1)c1ccco1	0	0	2	5.6*	22	1
O=C(Cc1ccccc1)NCc1ccccn1	-1	0	0	-1	1	0
COc1cccc(/C=N/Nc2ccc(Cl)nn2)c1OC	-1	-1	5.6*	-1	-5	2
Cn1c(=O)[nH]c(=O)c2c1nc(Br)n2CCOc1ccccc1	-1	-1	-1	0	35	1
Cc1ccccc1-c1nnc(-c2ccc(Cl)cc2)o1	-1	1	1	5	54*	7
C=CCSc1[nH]c(=O)cc(C)c1C(N)=O	0	0	5.1*	-1	-2	-1
COCCN(CCOC)C(=S)Nc1cc(S(=O)(=O)N(C)C)ccc1C	-2	0	0	-1	0	1
O=C(Nc1cccc(-c2cn3cccnc3n2)c1)c1ccco1	x	x	-1	x	33	x
Cc1ccc(CCN2CC(C(=O)NCCN3CCCCCC3)CC2=O)cc1 (configuration not stated)	-1	0	-1	0	-1	2
COC(=O)Nc1ccc(C)c(NC(=O)OC)c1	-1	0	-1	6.4*	9	0
CN(C)CCN(C(=O)/C=C/c1cccs1)c1nc2c(F)cc(F)cc2s1	0	0	1	0	66*	0
SMILES	ssDAF-12 act	DAX1 inh-1	DAX1 inh-2	hcDAF-12 act	AHR act	hgDAF12 agonist
COc1cccc(-c2cc(C(=O)Nc3cccnc3)c3ccccc3n2)c1	-1	-2	-1	-1	19	-3
N#Cc1nc(COc2cccc(Cl)c2)oc1NCc1ccco1	-1	0	2	1	63*	3
Nc1ccc(-c2nnn(Cc3ccccc3)n2)cc1	0	0	0	1	x	2
COc1ccc(-c2cc(C(=O)Nc3cccnc3)c3ccccc3n2)cc1OC	0	-1	-1	2	67*	0
CC(C)c1ccc(/C=C/C(=O)NC2=NCCS2)cc1	x	x	x	x	10	x
CC(OC(=O)c1ccccc1C(=O)N(C)c1ccccc1)C(=O)Nc1ccc(C(N)=O)cc1 (configuration not stated)	-1	0	1	0	5	0
S=c1nc(-c2ccccc2)c(-c2ccccc2)n[nH]1	-1	0	1	-1	0	3
c1ccc2oc(SCc3cn4ccsc4n3)nc2c1	1	2	2	3	6	9
COc1cc(NC(=O)c2ccccn2)cc(OC)c1OC	-1	0	1	-1	5	0
c1ccc(-c2noc(C34CC5CC(CC(C5)C3)C4)n2)cc1	-1	0	-1	0	2	0
CCN(CC)CCn1c(C)nc2ccccc21	-1	0	4.3*	0	0	5
CCOC(=O)c1cc(C#N)c(SCc2ccc(C#N)cc2)nc1C	1.1*	0	0	3	17	0
CCn1c2ccc(C)cc2c2nnc(SCCN3CCOCC3)nc21	-2	-1	-1	-1	25	-4
CCc1ccc2nc3sc(C(=O)O)cc3cc2c1	-1	3	0	6.1*	13	7
CCOC(=O)Nc1ccc2nc(N3CCCCCC3)sc2c1	0	0	0	1	7	11*
COc1cccc(C(=O)N/N=C(/CCC(=O)O)c2ccccc2)c1	-1	0	0	1	22	12*
COc1ccc(C(=O)/C=C/Nc2cc(C)on2)cc1	0	4	1	2	6	12*
Clc1ccc(-c2nc(NCCCN3CCOCC3)c3ccccc3n2)cc1	-1	-1	x	0	71*	2
O=C(c1ccccn1)N(CC1CCCO1)C1(C(=O)NC2CCCCC2)CCCCC1 (configuration not stated)	-1	-1	-1	-2	0	0
O=C(NCC1CC1(Cl)Cl)Nc1ccc(Cl)c(Cl)c1 (configuration not stated)	0	0	1	-1	11	11*
N/C(=N\OC(=O)c1cccc(Br)c1)c1ccccc1	1.3*	2	2	6.1*	74*	10
O=C(CCc1nnc(Cc2cccc(C(F)(F)F)c2)o1)NCC(F)(F)F	-1	0	2	2	1	-2
CCCc1nnc(NC(=O)c2cccc(OC)c2)s1	0	4.0*	3	1	5	13*
O=C(Nc1ccc2ccccc2n1)Nc1ccccc1F	-1	0	0	-1	13	-1
